Assay outcomes (PubChem BioAssay)
This excerpt belongs to a sample that is enriched for hits.
VCAM1 pot: enhances TNF alpha induced VCAM1 expression in HUVEC; HUVEC TNFa-stimulated VCAM-1 immunofluorescence, high-content imaging; scaled per plate to unstimulated/TNFa-only wells; activation, % at 2 µM; 0.19% of 93,000 active; AID 808;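 active = activation above the screen mean plus 3 SD, with well images confirming the hit on visual review, cut at about 28% in these data, passing the limit was not always enough; inconclusive = activation above that limit but images do not confirm it; inactive = activation not above that limit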;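 also: signal is the number of cytoplasmic VCAM-1 stained grains per positive cell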
VCAM1 pot conf: potentiators of TNFa-induced VCAM1 expression, confirmation, imaging, HUVEC, triplicate retest | shares compounds with VCAM1 pot | HUVEC TNFa-stimulated VCAM-1 immunofluorescence imaging | activation, % at 2 µM | 230 tested, under 10 active;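 active = activation above 30% in triplicate retests at 2 µM, then confirmed by visual review of the well images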;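 also: scaled per plate between unstimulated and TNFa-stimulated DMSO control wells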
Starred values were filed as active, the others as inactive.

What do the screens show for `CN(CCOC(=O)c1ccc2c(c1)OCCO2)Cc1ccccc1`?
VCAM1 pot: -21.8

What do the screens show for `CC(C)(C)NC(=O)Cn1c(SCC(N)=O)nc2ccccc21`?
VCAM1 pot: -1.0

What do the screens show for `CCOC(=O)c1nnn(CC(=O)N2N=C(c3ccccc3)CC2c2ccccc2)c1C(=O)OCC` (stereo unspecified)?
VCAM1 pot: 16.6

Results for C=CCNc1sc(C(=O)c2ccccc2)c(N)c1C#N ?
VCAM1 pot: -4.9

What do the screens show for `COc1cccc2c(=O)n(CC(=O)Nc3ccccc3F)ccc12`?
VCAM1 pot: -7.9

Results for CCCCC(=O)Nc1ccccc1C(=O)N1CCOCC1 ?
VCAM1 pot: -3.6

What do the screens show for `COCc1cc(Sc2ccc(Cl)cc2Cl)nc(-c2ccccc2)n1`?
VCAM1 pot: -6.4

How did O=C(CCS(=O)(=O)c1ccc(Br)s1)NCc1ccc2c(c1)OCO2 do in these assays?
VCAM1 pot: 7.1

What do the screens show for `CCOc1ccccc1CNS(=O)(=O)c1ccc2c(c1)oc(=O)n2C`?
VCAM1 pot: -7.6

What do the screens show for `O=C(Nc1ccc(N2CCCC2)c(Cl)c1)c1cccnc1`?
VCAM1 pot: 4.1

Results for Cc1nn(Cc2ccc(C(=O)N3c4ccc(F)cc4CCC3C)o2)c(C)c1Br (stereo unspecified) ?
VCAM1 pot: -1.4

Results for O=C(CC(c1ccccc1)c1ccccc1)NCC1CCCO1 (stereo unspecified) ?
VCAM1 pot: -40.8

What do the screens show for `Cc1ncoc1C(=O)Nc1nccs1`?
VCAM1 pot: 4.4

How did CC(C)(C)NC(=O)C(c1ccccc1)N(C(=O)C1CSC(=O)C1)c1ccccc1 (stereo unspecified) do in these assays?
VCAM1 pot: -2.2

What do the screens show for `CCOc1ccc(Br)cc1S(=O)(=O)Nc1ccccc1N1CCOCC1`?
VCAM1 pot: 92.5*; VCAM1 pot conf: -15.5

What do the screens show for `CCOC(=O)c1ccc(NC(=O)Cn2nnc(-c3ccccc3)n2)cc1`?
VCAM1 pot: -88.2

Results for O=C(/C=C/NNC(=O)c1ccccc1)c1ccc(Br)cc1 ?
VCAM1 pot: -7.9

Results for CCOc1ccc(-c2nnc3sc(COc4ccc(C)cc4)nn23)cc1 ?
VCAM1 pot: 39.7*; VCAM1 pot conf: -17.1

Results for COc1cc(NC(=S)NC(=O)c2ccc(C)cc2C)ccc1NC(=O)c1cccs1 ?
VCAM1 pot: -5.1

What do the screens show for `COCCn1c(C23CC4CC(CC(C4)C2)C3)n[nH]c1=S`?
VCAM1 pot: -27.0

What do the screens show for `COC(=O)C(C)Oc1ccc2c3c(c(=O)oc2c1)CCCCC3` (stereo unspecified)?
VCAM1 pot: -40.0

What do the screens show for `COc1ccccc1N(CC(=O)NCCSc1ccccc1)S(C)(=O)=O`?
VCAM1 pot: inconclusive; VCAM1 pot conf: -1.4

What do the screens show for `COc1ccc(Cc2nn3c(-c4ccccc4Br)nnc3s2)cc1`?
VCAM1 pot: 6.6

Results for CC(C)Oc1ccc(C2C(C(=O)c3ccco3)=C(O)C(=O)N2CCCN(C)C)cc1 (stereo unspecified) ?
VCAM1 pot: -22.7

How did O=C1c2ccccc2-c2nc3ccccc3nc21 do in these assays?
VCAM1 pot: 1.7

Results for CCC(C)N1CCCCC1C(=O)Nc1c(C)cc(C)cc1C (stereo unspecified) ?
VCAM1 pot: 17.0

Results for Cc1cc2nc(-c3ccc(NC(=O)C(C)C)cc3)oc2cc1C ?
VCAM1 pot: 58.0*; VCAM1 pot conf: -2.6

What do the screens show for `CN(C)C(=O)c1ccccc1-c1ccccc1`?
VCAM1 pot: 8.0

Results for CCCCCn1c(CCC(=O)Oc2ccccc2OC)nc2c1c(=O)[nH]c(=O)n2CCCC ?
VCAM1 pot: 2.0

How did CCc1ccc2nc(-c3cccc(C)c3)nc(SCC(=O)NCC3CCCO3)c2c1 (stereo unspecified) do in these assays?
VCAM1 pot: -4.2

What do the screens show for `COC1(OC)C(/C=C/c2ccc(C)cc2)C(C#N)(C#N)C1(OC)OC` (stereo unspecified)?
VCAM1 pot: -5.0

Results for O=C(Nc1ccc(Cl)cn1)C1CCCN1S(=O)(=O)c1cccc2ccccc12 (stereo unspecified) ?
VCAM1 pot: 31.2*; VCAM1 pot conf: -11.9

What do the screens show for `Cc1ccc(NC(=O)CN(C)CC(=O)Nc2c(C)cccc2C)c(Br)c1`?
VCAM1 pot: -5.9

Results for CC(CC(=O)Nc1cc([N+](=O)[O-])ccc1Cl)c1ccccc1 (stereo unspecified) ?
VCAM1 pot: 52.6*; VCAM1 pot conf: -20.6

How did COCCn1c(=S)[nH]c2ncccc2c1=O do in these assays?
VCAM1 pot: inconclusive; VCAM1 pot conf: -13.8

What do the screens show for `Cc1cc2n(n1)SC(Nc1ccc(F)c(Cl)c1)N2` (stereo unspecified)?
VCAM1 pot: -44.9

Results for Cc1nc(Nc2ccccc2)[nH]c(=O)c1CCC(C)C ?
VCAM1 pot: inconclusive; VCAM1 pot conf: 2.6

What do the screens show for `O=C(CCC(=O)N1CCc2ccccc21)Nc1ccccc1`?
VCAM1 pot: 5.1

What do the screens show for `COc1ccc(OC)c2c(C)cc(N3CCN(C(=O)c4ccc(F)cc4)CC3)nc12`?
VCAM1 pot: 18.4

What do the screens show for `O=C(C1CCN(S(=O)(=O)N2CCOCC2)CC1)N1CCOCC1`?
VCAM1 pot: -4.4

What do the screens show for `CC(=O)c1cccc(NC(=O)c2ccc(S(=O)(=O)N3CCCCC3)cc2)c1`?
VCAM1 pot: 2.9

How did CCC(CC)C(=O)c1c[nH]c(C(=O)NCC2CCCO2)c1 (stereo unspecified) do in these assays?
VCAM1 pot: -3.5

What do the screens show for `O=C(O)c1cn(-c2ccccc2)nc1-c1ccncc1`?
VCAM1 pot: 5.4

How did COC(=O)c1cc(OC)c(OCc2cc(C(=O)OC)oc2C)c(OC)c1 do in these assays?
VCAM1 pot: 53.0*; VCAM1 pot conf: -10.5

What do the screens show for `COc1ccccc1C(=O)Nc1cccc(SC)c1`?
VCAM1 pot: 50.6*; VCAM1 pot conf: -4.0

What do the screens show for `Cc1cc(C)nc(N(C#N)CN2C(=O)c3ccccc3S2(=O)=O)n1`?
VCAM1 pot: -0.2

Results for O=C(NCCN1CCOCC1)Nc1ccc(Cl)cc1Cl ?
VCAM1 pot: 1.2

What do the screens show for `CCCCCOC(=O)C1[C@H]2C(=O)N(CCCOC)C[C@]23C=C[C@H]1O3` (stereo partly specified)?
VCAM1 pot: -9.6

What do the screens show for `Cc1cc(S(=O)(=O)N2CCCC2)ccc1OCC(=O)NCc1ccco1`?
VCAM1 pot: 7.6

How did CCn1c2c(c3cc(OCC(C)C)ccc31)CCCC2=O do in these assays?
VCAM1 pot: 47.0*; VCAM1 pot conf: -10.6

What do the screens show for `CCOC(=O)c1ccc(NC(=O)CSc2nnc(C3CCCCC3)n2C)cc1`?
VCAM1 pot: 10.7

How did CCn1cc(Br)c(C(=O)N2CCN(c3ccccc3)CC2)n1 do in these assays?
VCAM1 pot: 33.7

Results for Cc1nc(CS(=O)c2ccccc2)cc(N2CCOCC2)n1 (stereo unspecified) ?
VCAM1 pot: -16.3

What do the screens show for `C/C=C/c1ccc(OCCn2cncn2)c(OC)c1`?
VCAM1 pot: -9.8

How did CCc1cccc(OCCCCN(CC)CC)c1 do in these assays?
VCAM1 pot: 9.5

How did COCCNC(=O)CC(c1ccccc1)c1ccccc1 do in these assays?
VCAM1 pot: 10.7

Results for Cc1cc(N2C(=O)C(=O)/C(=C(/O)c3ccc(F)cc3)C2c2ccc(F)cc2)no1 (stereo unspecified) ?
VCAM1 pot: 5.5
